Outcome and AC50 data for 15 compounds are collected here from PubChem BioAssay (EPA / NIEHS).

Several values for one entry are separate records, joined by “and”; a condition that tells them apart may be missing. Equal values may be shown once. Where a structure was tested more than once in an assay, its records may differ in their call. Activity calls are given as the source filed them. How the source made its calls: active means hit-call score of the fitted dose curve at least 0.9, where 1 is the maximum; inactive means score below 0.9.

Read-out in test [1]: TIMP metallopeptidase inhibitor 1 (TIMP1), TIMP1 (gene 7076)
As to the kind of experiment: BSK_hDFCGF_TIMP1: BioMAP Diversity Plus: hDFCGF Assay for TIMP metallopeptidase inhibitor 1 (TIMP1) Biomarker Activity (AID 2283062). As to conditions: primary human foreskin fibroblasts; actives raise or lower the signal. Put shortly: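 Primary human foreskin fibroblasts in the hDFCGF system were dosed with compound for 24 h, then TIMP-1 was measured by ELISA. Activity was fitted bidirectionally relative to DMSO control; parallel SRB staining assessed cytotoxicity.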

Read-out in test [2]: Monokine induced gamma interferon (MIG), CXCL9 (gene 4283)
As to the kind of experiment: BSK_hDFCGF_MIG: BioMAP Diversity Plus: hDFCGF Assay for Monokine induced gamma interferon (MIG) Biomarker Activity (AID 2283063). The following applies: primary human foreskin fibroblasts; actives raise or lower the signal. Put shortly: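 ELISA read-out of MIG from primary human dermal fibroblasts 24 h post-dosing. Gain or loss of signal fitted bidirectionally, DMSO as baseline.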

Read-out in test [3]: Matrix Metallopeptidase 1 (MMP1), MMP1 (gene 4312)
As to the kind of experiment: BSK_hDFCGF_MMP1: BioMAP Diversity Plus: hDFCGF Assay for Matrix Metallopeptidase 1 (MMP1) Biomarker Activity (AID 2283064). As to conditions: primary human foreskin fibroblasts; actives raise or lower the signal. An outline of the steps: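 ELISA read-out of MMP1 from human foreskin fibroblasts (primary skin cells), 24 h post-dose. Gain or loss of signal was fitted bidirectionally versus DMSO negative control; cytotoxicity was checked by SRB in parallel cultures.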

Read-out in test [4]: Vascular cell adhesion molecule 1 (VCAM1), VCAM1 (gene 7412)
The test can be described thus: BSK_hDFCGF_VCAM1: BioMAP Diversity Plus: hDFCGF Assay for Vascular cell adhesion molecule 1 (VCAM1) Biomarker Activity (AID 2283065).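 On AC50: VCAM-1 protein level quantified by ELISA after 24 h chemical exposure.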 As to conditions: primary human foreskin fibroblasts; actives raise or lower the signal. An outline of the steps: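 Primary human foreskin fibroblasts (hDFCGF system) were dosed with chemical and VCAM-1 was measured by ELISA 24 h later. Bidirectional curve fitting used DMSO as negative control and activity baseline.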

Read-out in test [5]: Intercellular Adhesion Molecule 1 (ICAM1), ICAM1 (gene 3383)
The test can be described thus: BSK_KF3CT_ICAM1: BioMAP Diversity Plus: KF3CT Assay for Intercellular Adhesion Molecule 1 (ICAM1) Biomarker Activity (AID 2283067). The following applies: primary human keratinocytes with fibroblasts; actives raise or lower the signal. An outline of the steps: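 Human keratinocyte plus foreskin fibroblast primary co-culture was exposed to chemical for 24 h. ICAM-1 was then quantified by ELISA, and the data were fit bidirectionally against DMSO as the negative control and baseline.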

Read-out in test [6]: Interferon-gamma inducible Protein 10 (IP10), CXCL10 (gene 3627)
As to the kind of experiment: BSK_KF3CT_IP10: BioMAP Diversity Plus: KF3CT Assay for Interferon-gamma inducible Protein 10 (IP10) Biomarker Activity (AID 2283068). As to conditions: primary human keratinocytes with fibroblasts; actives raise or lower the signal. Put shortly: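 Signal is secreted/surface IP-10 by ELISA in a human primary skin co-culture of keratinocytes and foreskin fibroblasts, taken 24 h post-dosing; DMSO served as negative control.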

Test [7] can be described thus: BSK_KF3CT_SRB: Viability Assessment in the BioMAP Diversity Plus: KF3CT Assay (AID 2283069).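 Further: total protein by sulforhodamine B staining as a cytotoxicity measure; read 24 h after compound addition; fitted for both signal gain and loss against DMSO baseline.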 The following applies: primary human keratinocytes with fibroblasts. An outline of the steps: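 SRB read-out at 560 nm (0.1% stain, TCA-fixed cells) gauges overt cytotoxicity in a human skin keratinocyte–fibroblast co-culture 24 h post-dosing. Signal change was fitted bidirectionally relative to DMSO control.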

Read-out in test [8]: Interleukin-1 alpha (IL1a), IL1A (gene 3552)
The test can be described thus: BSK_KF3CT_IL1a: BioMAP Diversity Plus: KF3CT Assay for Interleukin-1 alpha (IL1a) Biomarker Activity (AID 2283070). As to conditions: primary human keratinocytes with fibroblasts; actives raise or lower the signal. An outline of the steps: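 Primary skin co-culture (keratinocytes, foreskin fibroblasts), 24 h exposure; ELISA for IL-1a; bidirectional curve fit vs DMSO.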

Read-out in test [9]: TIMP metallopeptidase inhibitor 2 (TIMP2), TIMP2 (gene 7077)
The test can be described thus: BSK_KF3CT_TIMP2: BioMAP Diversity Plus: KF3CT Assay for TIMP metallopeptidase inhibitor 2 (TIMP2) Biomarker Activity (AID 2283071). As to conditions: primary human keratinocytes with fibroblasts; actives raise or lower the signal. Put shortly:
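Measurements come from ELISA detection of TIMP-2 at 24 hours in a dosed human keratinocyte and foreskin fibroblast co-culture. DMSO serves as negative control and baseline.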

Read-out in test [10]: Plasminogen activator inhibitor-1 (PAI1), SERPINE1 (gene 5054)
The test can be described thus: BSK_hDFCGF_PAI1: BioMAP Diversity Plus: hDFCGF Assay for Plasminogen activator inhibitor-1 (PAI1) Biomarker Activity (AID 2283066). As to conditions: primary human foreskin fibroblasts; actives raise or lower the signal. An outline of the steps: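 Human skin fibroblast cultures receive chemical for 24 h before PAI-1 is measured by ELISA; signal changes are fitted bidirectionally against DMSO-treated wells.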

`O=C(O)Cc1cc(I)c(Oc2cc(I)c(O)c(I)c2)c(I)c1`: the outcome in test [1] was inactive. For the same compound, the AC50 in test [2] was 10.7 µM (active); in [3] it was 8.58 µM (active); in [4], 8.85 µM (active); in [5], 16.7 µM (active); in test [6], 4.59 µM (active); in test [7] it was 10.1 µM (active). Further, the AC50 in test [8] is 18.7 µM (active); in test [9] it was 13.4 µM (active).
Turning to `CC#C[C@]1(O)CC[C@H]2[C@@H]3CCC4=CC(=O)CCC4=C3[C@@H](c3ccc(N(C)C)cc3)C[C@@]21C`, the outcome in [1], in [2], in test [6], in test [7], in test [8] and in test [9] was inactive. Moreover, the AC50 was 26.1 µM (active) in test [3] and 20 µM (active) in [5].
For `OCCC(F)(F)C(F)(F)C(F)(F)C(F)(F)C(F)(F)C(F)(F)F`, the half-maximal activity concentration (AC50) in [1] is 53.1 µM (active) and 47.1 µM (active); in [2] it was 55.4 µM (active) and 54.7 µM (active); in [3], 55.1 µM (active). In addition, the result in test [1], in test [2], in test [3], in test [5], in test [6] and in test [7] was inactive. Also, the result in test [8] and in test [9] was inactive.
As to `CCCCCCCCCCCCc1ccccc1S(=O)(=O)O`, the AC50 was 11.9 µM (active) in test [1]; 11.7 µM (active) in test [2]; 7.55 µM (active) in test [3]; 11.6 µM (active) in test [4]; 6.87 µM (active) in test [10]; 31.5 µM (active) in [5]. Also, the half-maximal activity concentration (AC50) is 13 µM (active) in [6], 12.8 µM (active) in test [7], 29.9 µM (active) in test [8] and 13.3 µM (active) in test [9].
Turning to `O=C(OCCOCCOC(=O)c1ccccc1)c1ccccc1`, the outcome in [1], in test [3], in [4], in test [10], in test [5] and in [6] was inactive. The outcome in [7], in test [8] and in test [9] was inactive.
Consider `Cc1oc(-c2ccccc2)nc1CCOc1ccc(C[C@H](Nc2ccccc2C(=O)c2ccccc2)C(=O)O)cc1`, for which the AC50 in test [1] was 3.99 µM (active); in [2] it was 6.07 µM (active); in [3], 2.05 µM (active); in test [10] it was 2.79 µM (active); in test [5] it was 7.43 µM (active); in test [6], 2.86 µM (active). For the same compound, the AC50 in [7] is 4.3 µM (active); in test [8] it was 8.87 µM (active); in test [9], 9.85 µM (active).
For `Oc1cc2ccccc2c2ccccc12`, the AC50 in test [1] was 3.41 µM (active); in [2], 2.78 µM (active); in test [3], 2.93 µM (active); in [4], 2.07 µM (active); in [5], 6.96 µM (active); in [6] it was 7.34 µM (active). The AC50 in test [8] is 6 µM (active); in test [9] it was 7.99 µM (active). In addition, the outcome in test [7] was inactive.
In the case of `CN(C)C=O`, the result in [1], in [2], in test [3], in [10], in test [5] and in [6] was inactive. Moreover, the result in test [7], in test [8] and in test [9] was inactive.
`CCCCCCCCCCCCN1CCCC1=O`: the concentration at half-maximal activity (AC50) in test [1] was 32.7 µM (active); in [3] it was 34.8 µM (active); in test [4] it was 33 µM (active); in test [10], 30.6 µM (active); in test [5] it was 36.8 µM (active); in test [6], 35.5 µM (active). For the same compound, the concentration at half-maximal activity (AC50) in test [7] is 33.4 µM (active); in test [8], 35.2 µM (active); in test [9], 31.3 µM (active).
With `CC(C)(C)c1ccc(O)c(C(C)(C)C)c1`, the AC50 is 11.5 µM (active) in test [1]; 11.7 µM (active) in [2]; 11.3 µM (active) in [3]; 14.6 µM (active) in test [5]; 14.2 µM (active) in [6]; 8.27 µM (active) in [7]. The AC50 in test [8] is 9.23 µM (active); in [9] it was 12 µM (active).
For `CCCCCCCCCCCCCCCS(=O)(=O)Oc1ccccc1`, the outcome in test [1], in [2], in test [3], in test [4], in test [10] and in [5] was inactive. Moreover, the outcome in [6], in [7], in test [8] and in test [9] was inactive.
As for `O=[N+]([O-])c1ccc(O)cc1`, the outcome in test [1], in [2], in [3], in test [4], in [5] and in test [6] was inactive. The result in [7], in [8] and in [9] was inactive.
On to `CCCOC(=O)c1ccc(O)cc1`, for which the outcome in test [1], in test [3], in test [4], in test [5], in [6] and in test [7] was inactive. In addition, the result in [8] and in test [9] was inactive.
`COCC(C)O` (stereo unspecified): the outcome in test [1], in [2], in test [3], in [5], in test [6] and in test [7] was inactive. The result in test [8] and in test [9] was inactive.
Turning to `OC1CCCCC1`, the result in test [1], in test [2], in test [3], in [4], in test [10] and in test [5] was inactive. Moreover, the outcome in test [6], in test [7], in test [8] and in [9] was inactive.

A word on the AC50: it is the concentration giving half of the maximal activity seen.
